PubChem BioAssay (NCATS)
Records with an inconclusive call do not appear. Calls of active or inactive are those of the source. Unless noted, calls come from the whole dose curve; as a rule, active = well fitted curve in either direction with a large enough effect (not every such curve was filed as active); inconclusive = small, poorly fitted or top-dose-only effect, or another doubt; inactive = flat fitted curve, though single readings scatter.

How the values were obtained:
[1] = AP1 Signaling Pathway (AID 357); details: ME-180 AP-1-bla reporter, EGF-induced, beta-lactamase ratio, 5 h; at 7.69 µM (top of the series) unless noted;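 note: ME-180 reporter cells stimulated with EGF at its EC50 level; % is set by controls: 0 for no effect and ±100 for the full control effect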
Procedure, shortened: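 Read-out was the 460nm/530nm emission ratio (excitation 405nm) after CCF4 loading for 2.5 hours at room temperature. Cells carried an AP-1-driven beta-lactamase reporter, were stimulated with EC50 EGF plus compound for 5 hours, and AC50 values came from titrations.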

[2] = molecular target: Cytochrome P450 1A2 (Homo sapiens) (UniProt P05177); test: p450-cyp1a2 (AID 410; calls by dose curve; note: potency is the fitted concentration of half-maximal effect;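 for activity change, negative = inhibition: -100% = full effect of reference inhibitor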)
Sequence of Cytochrome P450 1A2 (Homo sapiens) (P05177 whole entry, looked up): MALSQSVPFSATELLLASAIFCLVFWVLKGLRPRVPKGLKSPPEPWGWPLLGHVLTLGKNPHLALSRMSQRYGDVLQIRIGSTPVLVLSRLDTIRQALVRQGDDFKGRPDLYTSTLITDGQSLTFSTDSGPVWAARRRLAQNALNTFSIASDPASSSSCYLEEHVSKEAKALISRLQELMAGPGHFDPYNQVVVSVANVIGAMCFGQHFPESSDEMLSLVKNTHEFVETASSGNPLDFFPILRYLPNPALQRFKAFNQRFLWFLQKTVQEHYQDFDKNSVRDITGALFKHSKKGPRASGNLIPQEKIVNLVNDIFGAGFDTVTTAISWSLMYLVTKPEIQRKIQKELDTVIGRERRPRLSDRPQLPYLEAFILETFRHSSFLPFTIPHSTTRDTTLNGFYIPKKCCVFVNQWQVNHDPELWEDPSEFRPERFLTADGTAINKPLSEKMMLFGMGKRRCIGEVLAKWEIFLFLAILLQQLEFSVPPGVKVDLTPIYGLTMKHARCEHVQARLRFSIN
Procedure, shortened: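 Read-out is luminescence from luciferin produced by CYP1A2 demethylation of Luciferin-ME (100uM, at Km). Detection reagent stopped the 60 min NADPH-dependent reaction; signals were normalized to 57 uM furafylline.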

[3] = NFAT Signaling Pathway (AID 444); details: Jurkat NFAT-bla M1, carbachol, beta-lactamase ratio, 5 h; at 7.69 µM (top of the series) unless noted;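 note: carbachol stimulus at about its EC50 of 1 µM final; % is set by controls: 0 for no effect and ±100 for the full control effect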
Procedure, shortened: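 Read-out: CCF4 FRET ratio (460 nm/530 nm) after 1 h RT dye loading, used for %activity and AC50 from titration series. Cells: Jurkat NFAT-β-lactamase/M1 line, treated with compound plus 1 uM carbachol for 5 h, 37 °C.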

[4] = Stat Signaling Pathway (AID 446); details: ME-180 (cervical carcinoma) SIE beta-lactamase reporter, IL-6 stimulated, 5 h; at 7.69 µM (top of the series) unless noted;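 note: ME-180 cervical cancer cells given 40 pM IL-6 alongside compound; SIE-controlled beta-lactamase reporter measured as 460/530 nm FRET emission ratio; % is set by controls: 0 for no effect and ±100 for the full control effect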
Procedure, shortened: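 Emission at 460 and 530 nm (excitation 405 nm) reports SIE-controlled beta-lactamase in ME-180 cells. Cells received compound with 40 pM IL-6 for 5 hrs at 37 C; data scaled between 300 pM IL-6 and 125 nM JAK-inhibitor controls.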

[5] = molecular target: Glucocorticoid receptor (Homo sapiens) (UniProt P04150); test: GR-GFP Redistribution (AID 450;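 active = compounds whose dose series gives a full or clear partial fitted curve of increased nuclear translocation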; note: potency is the fitted concentration of half-maximal effect); details: U2OS GR-GFP nuclear translocation, laser cytometry, 2 h
Sequence of Glucocorticoid receptor (Homo sapiens) (P04150 whole entry, looked up, the tested form may be a part): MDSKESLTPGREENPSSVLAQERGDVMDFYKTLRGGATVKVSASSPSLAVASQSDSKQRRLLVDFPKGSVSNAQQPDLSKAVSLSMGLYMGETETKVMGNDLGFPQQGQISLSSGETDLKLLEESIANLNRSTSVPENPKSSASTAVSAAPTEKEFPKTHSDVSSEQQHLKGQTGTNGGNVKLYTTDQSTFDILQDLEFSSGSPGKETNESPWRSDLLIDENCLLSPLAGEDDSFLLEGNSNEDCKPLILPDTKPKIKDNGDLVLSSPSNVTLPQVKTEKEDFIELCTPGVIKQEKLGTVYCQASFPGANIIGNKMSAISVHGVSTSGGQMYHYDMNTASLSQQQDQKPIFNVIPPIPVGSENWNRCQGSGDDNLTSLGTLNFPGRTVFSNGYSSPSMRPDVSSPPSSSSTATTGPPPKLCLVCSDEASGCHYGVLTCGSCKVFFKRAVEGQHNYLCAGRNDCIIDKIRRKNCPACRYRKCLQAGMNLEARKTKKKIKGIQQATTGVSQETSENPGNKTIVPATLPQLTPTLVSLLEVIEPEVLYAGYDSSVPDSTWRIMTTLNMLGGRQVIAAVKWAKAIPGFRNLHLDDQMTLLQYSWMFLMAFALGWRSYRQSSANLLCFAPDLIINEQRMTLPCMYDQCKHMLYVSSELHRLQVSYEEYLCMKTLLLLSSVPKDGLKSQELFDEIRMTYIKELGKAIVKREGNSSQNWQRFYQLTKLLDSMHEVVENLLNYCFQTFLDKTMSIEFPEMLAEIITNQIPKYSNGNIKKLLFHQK

[6] = molecular target: Glucocorticoid receptor (Homo sapiens) (UniProt P04150); test: GR-EFC Redistribution (AID 451; calls by dose curve; note: potency is the fitted concentration of half-maximal effect); details: CHO-K1 GR-EFC translocation, beta-gal luminescence, 2 h
Procedure, shortened: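 Translocation of GR-ED fusion to nuclear EA restores b-gal, read by luminescence after 1 h room-temperature detection. Engineered CHO-K1 biosensor cells, 1,000/well, exposed 2 h at 37 C to titrations up to 46 uM final.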

[7] = molecular target: Mitogen-activated protein kinase 10 (Mus musculus) (UniProt Q61831); test: JNK3 AlphaScreen Assay (AID 530);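 note: kinase came from lysate of stimulated human HepG2 cells; signal reports phosphorylation of biotinylated GST-cJun 1-79 at Ser73 with 10 µM ATP; % is set by controls: 0 for no effect and ±100 for the full control effect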
Procedure, shortened: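 Kinase buffer: 20 mM Tris-HCl pH 7.6, 10 mM MgCl2, 1 mM DTT, 0.1 mM Na3VO4, 0.01% Tween-20; ATP 10 uM. Substrate biotin-GST-cJun(1-79), enzyme from activated HepG2 lysates. Detection by Ser73 phospho-antibody AlphaScreen.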

[8] = molecular target: Cytochrome P450 3A4 (Homo sapiens) (UniProt P08684); test: qHTS Assay for Activators of Cytochrome P450 3A4 (AID 885; active = well fitted curve in the direction sought with a large enough effect; an effect the other way counts as inactive or inconclusive; note: nearly all actives have a fitted effect of over 65% in size)
Sequence of Cytochrome P450 3A4 (Homo sapiens) (P08684 whole entry, looked up): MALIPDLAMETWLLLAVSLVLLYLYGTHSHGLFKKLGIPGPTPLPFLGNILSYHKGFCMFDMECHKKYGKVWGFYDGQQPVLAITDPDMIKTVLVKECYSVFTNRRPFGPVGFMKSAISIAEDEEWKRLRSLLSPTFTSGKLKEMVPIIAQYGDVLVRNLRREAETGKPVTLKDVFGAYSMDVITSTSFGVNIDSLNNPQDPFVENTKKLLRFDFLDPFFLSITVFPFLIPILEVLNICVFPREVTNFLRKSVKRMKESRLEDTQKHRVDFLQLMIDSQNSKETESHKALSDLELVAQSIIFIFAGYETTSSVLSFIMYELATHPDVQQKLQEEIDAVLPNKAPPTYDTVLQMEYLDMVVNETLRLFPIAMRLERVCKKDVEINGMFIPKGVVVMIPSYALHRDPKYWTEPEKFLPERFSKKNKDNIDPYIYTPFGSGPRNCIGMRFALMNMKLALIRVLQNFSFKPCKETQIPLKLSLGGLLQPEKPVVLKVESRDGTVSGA
Procedure, shortened: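 Activators are scored by enhanced luminescence from CYP3A4 conversion of luciferin-PPXE (25uM, equal to KM) to luciferin, after 60 min at RT with an NADPH-regenerating system.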

[9] = Confirmation and Secondary Assay for Modulators of Hemoglobin Beta Chain Splicing at IVS2 654 locus (AID 910; active = well fitted curve in the direction sought with a large enough effect; an effect the other way counts as inactive or inconclusive;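 note: HeLa cells stably carrying EGFP split by mutant beta-globin IVS2-654 intron; per-well total GFP intensity by laser scanning cytometry after 2-day treatment; % of control where 0% means no effect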)
Procedure, shortened: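 Readout: per-well total peak green fluorescence (488 nm ex, 500–520 nm em) from objects 5–250 µm, reflecting correct splicing of an EGFP-654 reporter. Compounds were applied for 2 days at 37 °C to overnight-plated HeLa EGFP-654 cells; controls were DMSO and 500 nM IVS2-654 PNA.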

[10] = qHTS Assay for Lipid Storage Modulators (AID 1519; calls by dose curve); details: Drosophila S3 cells, BODIPY lipid droplet/cell ratio, laser cytometry, cells loaded with oleic acid; for activity change, negative = inhibition: at 57.5 µM (top of the series)
Procedure, shortened: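 Cells seeded at 5,000 per well were treated with compounds over a concentration series and loaded with oleic acid (400 uM, as added). Lipid droplet fluorescence (488 nm excitation, 500-530 nm channel) was read by laser-scanning cytometry and normalized to 20 uM Triacsin C.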

[11] = molecular target: Ubiquitin carboxyl-terminal hydrolase 1 (Homo sapiens) (UniProt O94782); test: Inhibitors of USP1/UAF1: Pilot qHTS (AID 504865; active = well fitted curve in the direction sought with a large enough effect; an effect the other way counts as inactive or inconclusive;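 note: rhodamine fluorescence freed from ubiquitin-rhodamine substrate followed over time; top concentration of the series differs between compounds; % is set by controls: 0 for no effect and ±100 for the full control effect; nearly all actives have a fitted effect of over 35% in size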)
Sequence of Ubiquitin carboxyl-terminal hydrolase 1 (Homo sapiens) (O94782 whole entry, looked up): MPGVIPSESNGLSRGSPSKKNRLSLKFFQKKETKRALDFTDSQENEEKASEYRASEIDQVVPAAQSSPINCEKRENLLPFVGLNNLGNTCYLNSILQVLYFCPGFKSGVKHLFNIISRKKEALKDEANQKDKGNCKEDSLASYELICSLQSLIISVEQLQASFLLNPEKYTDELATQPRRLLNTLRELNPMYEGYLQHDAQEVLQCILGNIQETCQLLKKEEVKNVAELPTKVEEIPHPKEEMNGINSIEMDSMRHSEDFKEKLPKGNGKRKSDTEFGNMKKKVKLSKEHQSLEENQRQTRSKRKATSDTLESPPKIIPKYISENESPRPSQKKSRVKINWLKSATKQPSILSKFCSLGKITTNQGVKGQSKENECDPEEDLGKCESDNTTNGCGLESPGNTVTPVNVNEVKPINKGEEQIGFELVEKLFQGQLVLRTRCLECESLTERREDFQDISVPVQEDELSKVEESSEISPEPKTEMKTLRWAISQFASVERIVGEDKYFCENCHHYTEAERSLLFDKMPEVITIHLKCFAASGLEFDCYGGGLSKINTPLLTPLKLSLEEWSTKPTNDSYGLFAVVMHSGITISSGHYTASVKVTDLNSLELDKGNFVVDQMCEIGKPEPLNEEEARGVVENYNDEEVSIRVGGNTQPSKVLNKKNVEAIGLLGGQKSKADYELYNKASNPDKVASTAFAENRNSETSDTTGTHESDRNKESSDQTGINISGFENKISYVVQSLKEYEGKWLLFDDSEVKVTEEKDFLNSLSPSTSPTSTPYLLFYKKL
Procedure, shortened: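 Kinetic fluorescence assay: 1nM USP1/UAF1, 15 min compound preincubation, then 150nM Ub-Rho; 480/540 nm.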

[12] = Primary qHTS for small molecule stabilizers of the endoplasmic reticulum resident proteome: Secreted ER Calcium Modulated Protein (SERCaMP) assay (AID 1508630; active = well fitted curve in the direction sought with a large enough effect; an effect the other way counts as inactive or inconclusive; note: % is set by controls: 0 for no effect and ±100 for the full control effect)
Procedure, shortened: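 The SH-SY5Y reporter protocol was run at 3 concentrations up to 38.3 uM (primary) or 11 concentrations (follow-up): 16 h compound, 100 nM thapsigargin for 4 h, then extracellular luciferase luminescence.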

[13] = molecular target: 3',5'-cyclic-AMP phosphodiesterase 4B (Homo sapiens) (UniProt Q07343); test: qHTS Assay for Inhibitors of PDE-IV (AID 607; active = well fitted activation curve with a large enough effect in the main read-out, with a control signal flat, not every such curve was filed as active; note: % of control where 0% means no effect)
Sequence of 3',5'-cyclic-AMP phosphodiesterase 4B (Homo sapiens) (Q07343 whole entry, looked up): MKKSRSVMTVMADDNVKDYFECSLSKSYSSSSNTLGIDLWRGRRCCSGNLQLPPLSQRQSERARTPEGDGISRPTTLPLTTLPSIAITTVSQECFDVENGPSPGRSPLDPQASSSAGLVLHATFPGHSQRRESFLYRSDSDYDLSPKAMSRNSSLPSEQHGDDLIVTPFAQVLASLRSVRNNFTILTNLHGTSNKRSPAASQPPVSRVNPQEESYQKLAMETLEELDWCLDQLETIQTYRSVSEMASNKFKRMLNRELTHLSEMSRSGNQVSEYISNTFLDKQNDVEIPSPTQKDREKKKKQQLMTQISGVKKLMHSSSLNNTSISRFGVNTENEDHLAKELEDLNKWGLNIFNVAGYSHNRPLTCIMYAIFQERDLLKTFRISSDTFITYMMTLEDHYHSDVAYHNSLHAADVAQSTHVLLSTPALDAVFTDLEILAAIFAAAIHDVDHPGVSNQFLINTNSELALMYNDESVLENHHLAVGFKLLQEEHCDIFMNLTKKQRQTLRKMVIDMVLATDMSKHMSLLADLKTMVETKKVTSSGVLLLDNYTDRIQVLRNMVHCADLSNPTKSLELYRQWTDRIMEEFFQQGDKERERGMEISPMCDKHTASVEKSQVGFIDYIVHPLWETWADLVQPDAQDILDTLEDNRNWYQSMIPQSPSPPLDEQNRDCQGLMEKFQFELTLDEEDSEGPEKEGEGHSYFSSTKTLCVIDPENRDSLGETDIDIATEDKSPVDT
Procedure, shortened: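 The readout is membrane depolarisation from a cAMP-sensing CNG channel, detected with a potential dye at ex 535/em 590. Cells were HEK293-derived (endogenous PDE-IV) at 1000 cells/well, titrated up to 22.9 uM final.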

[14] = molecular target: Lysosomal acid glucosylceramidase (Homo sapiens) (UniProt P04062); test: Glucocerebrosidase-p2 (AID 348; in the data active = potency below about 10 µM; note: potency is the fitted concentration of half-maximal effect); details: purified GBA, blue fluorogenic substrate, 40 min
Sequence of Lysosomal acid glucosylceramidase (Homo sapiens) (P04062 whole entry, looked up): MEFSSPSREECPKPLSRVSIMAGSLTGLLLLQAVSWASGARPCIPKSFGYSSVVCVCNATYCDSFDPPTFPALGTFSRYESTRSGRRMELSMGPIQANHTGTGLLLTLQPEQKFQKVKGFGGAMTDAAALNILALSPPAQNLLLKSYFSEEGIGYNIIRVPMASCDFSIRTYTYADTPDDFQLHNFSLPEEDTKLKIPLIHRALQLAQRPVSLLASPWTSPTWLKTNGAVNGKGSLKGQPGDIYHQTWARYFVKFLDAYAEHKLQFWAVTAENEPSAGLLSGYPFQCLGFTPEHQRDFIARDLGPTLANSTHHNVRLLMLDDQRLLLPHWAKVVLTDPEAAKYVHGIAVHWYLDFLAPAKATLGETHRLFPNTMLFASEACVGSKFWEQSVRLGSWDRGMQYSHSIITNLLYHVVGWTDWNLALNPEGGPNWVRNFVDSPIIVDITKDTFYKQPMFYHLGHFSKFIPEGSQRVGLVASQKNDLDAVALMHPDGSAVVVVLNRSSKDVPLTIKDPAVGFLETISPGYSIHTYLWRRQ
Procedure, shortened: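 Normal human glucocerebrosidase (0.2 nM) with blue fluorogenic substrate (80 uM final) in citrate/phosphate pH 5.9 with 10mM sodium taurocholate, 0.01% tween-20; 40 min RT, NaOH/glycine stop; fluorescence Ex 365/Em 440; AC50 from a titration from 0.6 nM upwards.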

[15] = molecular target: Cytochrome P450 3A4 (Homo sapiens) (UniProt P08684); test: qHTS Assay for Inhibitors and Substrates of Cytochrome P450 3A4 (AID 884; active = well fitted curve in the direction sought with a large enough effect; an effect the other way counts as inactive or inconclusive; note: potency is the fitted concentration of half-maximal effect; nearly all actives have a fitted effect of over 50% in size)
Procedure, shortened: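 Luminescent readout of luciferin produced by CYP3A4 (20 nM) dealkylation of Luciferin-PPXE, 25 uM (its KM). NADPH-driven reaction ran 60 min at RT after 10 min compound preincubation; data scaled to 57 uM ketoconazole as 100% inhibition.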

[16] = measured here: cell count channel max response
[17] = measured here: lipid channel max response

Compound | activity change, negative = inhibition [1] | Potency [2] | activity change, negative = inhibition [3] | activity, negative = inhibition [4] | Potency [5] | Potency [6] | outcome [7] | Potency [8] | outcome [9] | activity change, negative = inhibition [10] | max response [10, 16] | max response [10, 17] | Potency [11] | Potency [12] | Potency [13] | Potency [14] | Potency [15]
CN(C)Cc1ccccc1-c1nc(N2CCOCC2)c2ccccc2n1 | 25.9% (inactive) | 20 µM (active) | -1.63% (inactive) | 27.7% (inactive) | > 46 µM (inactive) | > 46 µM (inactive) | inactive | inactive | inactive | 5.13% (inactive) | 11.7% | 18.4% | inactive | inactive |  |  | 
c1ccc(CNc2ccnc(-c3ccoc3)n2)cc1 | -4.42% (inactive) | 2.51 µM (active) | 4.39% (inactive) | 10.2% (inactive) | > 46 µM (inactive) | > 46 µM (inactive) | inactive | inactive | inactive | 9.38% (inactive) | 7.25% | 15% |  | inactive |  |  | 
COCC(=O)N1CCC2(CC1)CCN(C(=O)Nc1cccc(F)c1)CC2 | 5.9% (inactive) | inactive | 3.94% (inactive) | -5.26% (inactive) |  | > 46 µM (inactive) | inactive |  |  | 0.649% (inactive) | 10.1% | 10.7% |  | inactive | inactive |  | 
COc1ccc(NC(=O)N2CC[C@@]3(CCCN(C(=O)c4cnccn4)C3)C2)cc1 |  | inactive | -2.83% (inactive) | 6.32% (inactive) |  | > 46 µM (inactive) | inactive | inactive |  | 4.73% (inactive) | 2.35% | 9.8% |  | inactive | inactive | > 11.4 µM (inactive) | 
COc1ccccc1-c1cncnc1NCc1cccnc1 |  | 6.31 µM (active) | -4.56% (inactive) | 4% (inactive) | > 46 µM (inactive) | > 46 µM (inactive) | inactive | inactive | inactive | 7.04% (inactive) | 11.1% | 18.5% | inactive | inactive | inactive | > 11.4 µM (inactive) | 0.501 µM (active)
CS(=O)(=O)N1CCC2(CC1)CN(Cc1cc(C(F)(F)F)cc(C(F)(F)F)c1)C2 |  | inactive | -8.2% (inactive) | -3.12% (inactive) |  | > 46 µM (inactive) | inactive |  |  | 2.23% (inactive) | -5.23% | 0.681% |  | inactive | inactive | > 11.4 µM (inactive) | 
O=C(c1cnccn1)N1CCC[C@@]2(CCN(c3ccncc3)C2)C1 |  | inactive | 1.53% (inactive) | 5.94% (inactive) |  | > 46 µM (inactive) |  | inactive |  | 3.16% (inactive) | 6.74% | 12.1% |  | inactive | inactive | > 11.4 µM (inactive) | 3.16 µM (active)
COCC(=O)N1CCC2(CC1)CN(Cc1ccc(C#N)cc1)C2 |  | inactive | -16.7% (inactive) |  |  | > 46 µM (inactive) | inactive |  |  | -4.37% (inactive) | 8.42% | 5.18% |  | inactive | inactive | > 11.4 µM (inactive) | 
CC(C)NC(=O)N1CC[C@@]2(CCCN(C(=O)c3cc(C(F)(F)F)cc(C(F)(F)F)c3)C2)C1 | 8.49% (inactive) | inactive | 9.52% (inactive) | -10.1% (inactive) |  | > 46 µM (inactive) | inactive | inactive |  | 1.68% (inactive) | 19.4% | 20.3% |  | inactive | inactive |  | 
CC(=O)N1CCC2(CC1)CN(Cc1ccccc1)C2 |  | inactive | 0.306% (inactive) | -5.51% (inactive) |  | > 46 µM (inactive) | inactive |  |  | -0.469% (inactive) | -1.63% | -1.86% |  | inactive | inactive | > 11.4 µM (inactive) | 
